The values that follow come from ChEMBL document CHEMBL4513216, “Probing the Open Global Health Chemical Diversity Library for Multistage-Active Starting Points for Next-Generation Antimalarials” (ACS Infect Dis, 2020).

Screen size: about 68,000 compounds; about 2,700 (4%) showed an effect of 50% or more. The full list was thinned out, with strong results kept by preference.

The test system of this assay is Plasmodium berghei. As to the kind of experiment: Screen against P. berghei liver stage (PbLuc), transformed with Luciferase, at 2uM. It counts as functional, HepG2. Particulars: tested at 2 uM.
Consider `Cc1cc(C(=O)N2C[C@@H]3C(CN(C)CCc4ccccn4)[C@@H]3C2)c(C)o1` (some centres undefined), for which the INHIBITION is reported as 33.7%. For `Cc1nc(CN(C)C2CCN(Cc3nc4ccccc4n3C)C2)no1` (centres undefined) the value was -2.87%.

`COCCn1cc(NC(=O)NCC(C)N2CCOCC2)cn1` (centres undefined): the INHIBITION was 20.77%. For `CC(C)CN1CCOC[C@H](Oc2ccc(S(C)(=O)=O)cc2)C1` the value was -36.65%. For `CNc1cccc(C2CCCN(C(=O)c3ccncc3)C2)n1` (centres undefined) the value was 52.89%.

In the case of `Cc1nnc(NC(=O)CN2CCc3c(nc(C(C)C)n3C)C2)s1`, the INHIBITION is listed as 22.63%. For `Cc1cc(C)c2c(c1)C(CC(=O)O)C(=O)N2` (centres undefined) the value was 52.38%; for `Cc1nc(CN2CCCC(c3nc(C)n4c(C)c(C)sc34)C2)co1` (centres undefined), -12.89%. Turning to `CC(C)(Cn1cnc(-c2ccccc2)c1-c1ccco1)N1CCOCC1`, the INHIBITION is recorded as -9.41%. As to `COCCN1CCC(CNC(=O)C2(c3cc(C)cc(C)c3)CCC2)C1` (centres undefined), the INHIBITION is recorded as -36.13%. On to `CC(c1ccco1)N(C)C(=O)NCCOc1ccc(C#N)cc1` (centres undefined), for which the INHIBITION is -6.73%. For `Cc1cnn(CC2CCCN2C(=O)c2ccccc2-n2cnnn2)c1` (centres undefined) the value was 21.39%; for `O=C([C@H]1CCCO1)N1CCC2(CC1)C(=O)N(CC1CC1)c1ccccc12`, 58.95%. In the case of `CN(CCc1nccs1)C(=O)CC1(O)CCCCC1` it was 25.78%. For `COC(CNC(=O)c1ccc(NC(C)=O)cc1)c1cccc(Cl)c1` (centres undefined) the value was -8.34%; for `Cn1ccnc1CN1CCC2(CC1)COC2`, 24.23%; for `Cc1nc(C)c(CN2CCC(N(C)Cc3nnc(C4CC4)o3)C2)s1` (centres undefined), 37.9%. As for `Cc1cccc(CN2CCc3[nH]nc(C(=O)N(C)C)c3C2)n1`, the INHIBITION is -25.31%. Take `COCCNc1ncc(-c2cc(C)no2)c(-c2ccco2)n1`: the INHIBITION is -29.24%. For `COC(=O)c1sccc1S(=O)(=O)NCCC(O)c1ccco1` (centres undefined) the value was 4.89%. For `COc1cc(C2(C(=O)N3CCN(CC(C)(C)O)CC3)CC2)ccc1C` the value was 17.48%; for `O=C(CN1CCCC1Cn1cccn1)NC1CCOCC1` (centres undefined), 4.41%; for `CC(=O)NCCC1CCCCN1S(=O)(=O)c1ccc2ccccc2c1` (centres undefined), 29.89%. For `O=c1c(=CS(=O)(=O)Nc2ccccc2)[nH]c(=O)n2cccc12` the value was 53.68%. In the case of `CC(O)CNC(=O)NCc1cccnc1OC1CCCC1` (centres undefined), the INHIBITION is 59.73%.

As for `Cc1nc(CN(C)C)cc(N2CCCC(COc3ccc(F)cc3)C2)n1` (centres undefined), the INHIBITION is 40.47%.

In the case of `Cc1cnn(C2CCCN(C(=O)c3ccn(C)c(=O)c3)C2)c1` (centres undefined), the INHIBITION is reported as 16.51%. For `Cc1nnsc1C(=O)N1C[C@@H]2CC[C@H]1CN(c1cnccn1)C2` the value was 28.73%. In the case of `COCCC1COC2(CCN(C(=O)c3ccsc3)CC2)C1` (centres undefined) it was 56.71%; in that of `CN(C)c1nccc(N2CCO[C@H]3CN(Cc4nccn4C)C[C@H]32)n1`, 11.6%. For `O=C1COC2(CCN(Cc3nccs3)CC2)CN1CC1CC1`, the INHIBITION is given as 7.86%. For `CC(C)NC(=O)Nc1ccc(CNCc2cccc(C#N)c2)cc1` the value was -68.26%; for `COCC1CN(C(=O)CC2Cc3ccccc3C2)Cc2c1cnn2C` (centres undefined), 56.25%; for `O=C(O)c1cc(C2CC2)nc2c(Cl)cnn12`, 0.89%. Regarding `CN(C(=O)CC1=CCCCC1)C1CCCN(CCc2ccccc2)C1` (centres undefined), the INHIBITION came out at 73.01%. For `Cc1[nH]c2ccccc2c1-c1ccnc(NCCN2CCCCC2)n1` the value was -2.21%; for `Cc1nc(-c2c(-c3ccccc3)ncn2CCCN2CCOCC2)c[nH]1`, 64.9%.

In the case of `NC(=O)c1cnn2c1NCC(CNCC1(c3ccccc3)CCCC1)C2` (centres undefined), the INHIBITION is -181.66%. As for `C[C@@H](NC(=O)c1cnccn1)c1c(-c2ccc(F)cc2)noc1C(=O)O`, the INHIBITION is 34.79%. In the case of `CC(=O)N1CCCC2(CCN(c3nncs3)C2)C1` (centres undefined) it was 19.58%. In the case of `COc1ccc(-c2noc(CN3CCN(c4cnccn4)CC3)n2)cc1` it was 32.88%; in that of `COCC(=O)NC(Cc1cc(N(C)C)nc(C2CC2)n1)c1ccccc1` (centres undefined), 7.93%. On to `Cc1ccc(CN2CC3(CCN(C(=O)C4CC4)CC3)CC2C(=O)O)o1` (centres undefined), for which the INHIBITION is 15.46%. In the case of `CC(C)(C)C(NC(=O)CCS(C)(=O)=O)c1ccc(F)cc1F` (centres undefined) it was 41.84%; in that of `CC(C)(C)c1nc(CN2CCOC(Cn3cncn3)C2)cs1` (centres undefined), -5.09%.

Regarding `CCc1nc2c(NCC3COc4c(cccc4OC)C3)ncnc2o1` (centres undefined), the INHIBITION is 1.39%.

Regarding `Cc1ccc(CN(C)C(=O)Cn2nc(-c3ccc(F)cc3)oc2=O)cc1`, the INHIBITION is given as 5.28%.

As for `N#Cc1cc(F)c(N2CCC(NS(=O)(=O)c3cccs3)CC2)c(F)c1`, the INHIBITION is on record as 24.17%. In the case of `CN(C)C(c1ccccn1)C1CCC(CNC(=O)CC2CCCC2)CC1` (centres undefined) it was 0.64%; in that of `Cn1cnnc1SC1CCc2ccccc2NC1=O` (centres undefined), 21.31%; in that of `COc1ncc(C(=O)NCc2ccccc2)cn1`, 60.36%. For the compound `Cc1nccn1CCC1CCN(C2CCC3(CCNCC3)CC2)CC1`, the INHIBITION came out at 34.52%. On to `CCc1nc(C(=O)N2CCCCC2)nn1-c1ccccc1Cl`, for which the INHIBITION is -41.76%. As to `CCN1CCC2(COCc3c(C)nc(N(C)C)nc32)C1` (centres undefined), the INHIBITION is 25.31%. `COC(=O)c1ccc(C2SC(C)=Nc3c2c(=O)[nH]n3C2CCCC2)cc1` (centres undefined): the INHIBITION is recorded as -3.18%. For `CN1CCCC(c2cccc(-c3cccc(F)c3)n2)C1` (centres undefined) the value was 13.88%; for `CCCSc1ncc(-c2nccn2CCO)cn1`, 52.98%; for `CC(C(=O)N1CCC(Nc2cccnn2)CC1)n1ccnc1` (centres undefined), -12.48%.

For `CN1CCC(c2cccc(-c3cccc(C(=O)O)c3)n2)CC1`, the INHIBITION turned out to be -14.73%. On to `Cc1ccc(OCC(=O)NC2CCN(S(C)(=O)=O)CC2)cc1`, for which the INHIBITION is recorded as 30.88%.

For `CCN1CCN(CC(O)c2cc(Cl)ccc2Cl)CC1` (centres undefined), the INHIBITION is -31.79%. For `O=C(O)c1csc(NCCc2ccccc2)n1` the value was 55.05%; for `CN(C)Cc1cn(-c2ccccc2C(=O)NCCC2CCCN2C)cn1` (centres undefined), 16.43%. In the case of `CN(Cc1ccncc1)C1COC2(CCN(Cc3cccs3)CC2)C1` (centres undefined), the INHIBITION is given as -3.11%. In the case of `COCC1CN(CCOc2ccc(Cl)cc2)Cc2c1cnn2C` (centres undefined) it was -17.24%; in that of `O=C(Nc1ccccn1)N(CCO)Cc1ccsc1`, 58.49%. For `CCOCCN1CCN(Cc2nnc(C3CC3)o2)CC1CC` (centres undefined) the value was -0.55%; for `Cc1cc(C)c2[nH]c(=O)c(CN3CCCC4(C3)CN(C)C(=O)O4)cc2c1` (centres undefined), 15.08%; for `CCS(=O)(=O)N1CCC(c2nnc(CN3CCOCC3)n2C)CC1`, 37.3%. For the compound `Cn1cc(C(=O)N2CCSc3ccccc32)ccc1=O`, the INHIBITION turned out to be 50.05%.

In the case of `CC(=O)N1CCc2[nH]cnc2C12CCN(C(=O)Cc1cccs1)CC2`, the INHIBITION turned out to be 63.14%. Take `Cn1cc(C2CCCN2C(=O)COCCc2ccccc2)cn1` (centres undefined): the INHIBITION turned out to be 50.76%.

With `CCOC(=O)N1CCC(C(=O)Nc2nnc(C(F)(F)F)[nH]2)CC1`, the INHIBITION is listed as -22.24%.

Regarding `CCOCCOC(C)C(=O)NCc1cn2cc(Br)ccc2n1` (centres undefined), the INHIBITION is -4.1%. Regarding `Cc1noc([C@H]2CC[C@@H]3[C@@H](CCN3S(=O)(=O)C3CC3)O2)n1`, the INHIBITION is recorded as 1.83%.

As to `Cc1nn(C)cc1CNCc1ccc(N(C)C)cc1`, the INHIBITION is 8.09%. For the compound `CC(C)(C)C(=O)N1CCCC1c1nc(O)cc(-c2ccccn2)n1` (centres undefined), the INHIBITION stood at -10.16%. For `COc1cc(C)c(CN2CCC3(CC2)[C@H](O)C[C@@H]3OCCN)cc1C` the value was 72.05%; for `CNC(=O)c1ccc(OC)c(NCc2ncc(-c3cccs3)o2)c1`, 2.67%; for `CCn1cc(S(=O)(=O)NC(CO)Cc2ccccc2)cn1` (centres undefined), 29.19%. For `Cc1cc(C(=O)O)c2c(Br)cccc2n1` the value was -34.12%; for `CS(=O)(=O)Cc1nc(CN2CCc3ccccc3CC2)cs1`, 41.05%; for `Cc1nc(C(=O)N2CCOC(Cc3ccc(F)cc3)C2)co1` (centres undefined), 51.45%. For `Cc1cc(C)c(CNC(=O)C2COc3ccccc3C2)c(=O)[nH]1` (centres undefined) the value was -68.78%. On to `CCC1CN(C(=O)COc2ccc(C(=O)NC3CC3)cc2)CCO1` (centres undefined), for which the INHIBITION stood at 32.93%. `Cn1cc(N2C(=O)CC[C@@H]3[C@H]2CCN3CCc2ccccc2)cn1`: the INHIBITION is reported as -18.2%. In the case of `Cc1cccc(S(=O)(=O)N2CC[C@H]3[C@H]2CCN3c2ncccn2)c1` it was 29.19%; in that of `CCCC(=O)N1C[C@@H]2CCN(c3cnccn3)C[C@@H]2C1`, 50.72%; in that of `Cc1csc(N2CCN(Cc3cscn3)CC2C)n1` (centres undefined), -7.32%. In the case of `CCN(C)c1ncnc2c1CCN(CC1CCOC1)CC2` (centres undefined) it was 26.76%. For `CC(C)CC(=O)NCc1cccc(OCCN(C)C2CCOCC2)c1` the value was 74.08%; for `Cc1ccc(C(=O)N2CCC(Oc3ccc(C)c(C)c3)CC2)c(=O)[nH]1`, -37.2%; for `Cc1ccc(CNC2CC3(CCN(CCO)CC3)c3ccccc32)s1` (centres undefined), 47.05%. As to `CCc1nc(C2CCCN(C(=O)C3=NN(C(C)C)C(=O)CC3)C2)no1` (centres undefined), the INHIBITION was found to be 52.08%. For `O=C(c1ccc2c(c1)COC2)N1CCC(Nc2cccnn2)CC1` the value was 31.19%; for `NC(=O)CC1CCN(C(=O)NCc2ccc(-c3ccn[nH]3)cc2)CC1`, 7.13%. In the case of `COC(=O)c1cc(C(=O)N2CCCCCC2)n(-c2ccccc2)n1` it was 63.95%; in that of `NC(=O)CN1CCCC1c1csc(Nc2cnccn2)n1` (centres undefined), -20.73%. `O=C(NCCNc1ncccn1)c1ccc(Br)cc1`: the INHIBITION was -68.24%.

For `COCCNC(=O)C1CCCN(c2ccc3nncn3n2)C1` (centres undefined), the INHIBITION came out at -56.23%. As to `COCCC(=O)Nc1cnn(COc2ccc(F)cc2Cl)c1`, the INHIBITION came out at -17.37%. For the compound `C=C(C)CN(Cc1cccc(O)c1)C1CCC(O)CC1` (centres undefined), the INHIBITION was 6.55%.

In the case of `COc1cc2c(cc1-c1nc3c(cnn3C(C)C)[nH]1)OCO2`, the INHIBITION is listed as 60.13%.

Turning to `Cc1ccnc(NC(=O)c2ccc(C)o2)c1`, the INHIBITION worked out at -4.26%. With `Cc1nc(O)c2nnn(C[C@H]3CCCN3C(=O)CCC3CCCC3)c2n1`, the INHIBITION was 6.57%. For `COc1ccc(CN2C[C@@H]3COC[C@@H](N4CCN(C)CC4)[C@@H]3C2)cc1` the value was -54.53%; for `O=C(CCc1nc(C2CC2)no1)c1ccccc1`, 53.65%. For `CCS(=O)(=O)NCC1OCCc2cn(CC3CCOCC3)nc21` (centres undefined) the value was 62.4%; for `CSCC(C)(O)CNC(=O)c1ccc(F)cc1Cl` (centres undefined), -29.65%.
